Nine compounds from PubChem BioAssay (Tox21) can be followed below.

A short description of assay [1]: qHTS assay to identify small molecule agonists of H2AX (AID 1224845; active means well fitted activation curve with a large enough effect in the signal ratio in the repeat runs, not every such curve was filed as active; the % refers to the signal ratio; further: potency means the concentration at half of the fitted maximal effect). An outline of the steps: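 Phospho-H2AX Ser139 measured by HTRF (ex 320 nm; em 665 and 620 nm) after 24 hr antibody incubation. Compounds, 15 concentrations, 0.76% DMSO, were applied to CHO-K1 cells for 3hr at 37C before lysis.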
A short description of assay [2]: qHTS assay to identify small molecule agonists of the hypoxia (HIF-1) signaling pathway (AID 1224846; active means well fitted activation curve with a large enough effect in the signal ratio in the repeat runs, not every such curve was filed as active; the % refers to the signal ratio). Summed up: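 Steps: seed ME-180 HRE-bla cells (2,000/well, 0.5% dialyzed FBS); incubate 5 hrs at 37C; pin-transfer compounds or DMSO; incubate 17 hrs; add LiveBLAzer B/G substrate CCF4-AM; measure reporter activation by FRET.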
Assay [3] in a line: qHTS assay to identify small molecule agonists of H2AX - cell viability counter screen (AID 1224847; calls by dose curve; further: nearly all actives have a fitted effect of over 30% in size; further: potency means the concentration at half of the fitted maximal effect). An outline of the steps:
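We seed wild-type CHO-K1 cells overnight, treat them for 3 hr at 37C with compounds in 15-concentration series, and quantify remaining viability by CellTiter-Glo luminescence.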

Assay [4] in a line: qHTS assay to identify small molecule antagonists of the estrogen related receptor (ERR) signaling pathway from Tox21 library (AID 1224848). Further: nearly all actives have a fitted effect of over 50% in size. Further: potency means the concentration at half of the fitted maximal effect. Summed up: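 Antagonist-mode screen of the Tox21 10K library in an NTP-provided ERR reporter cell line; 18 h compound exposure at 37 C, luminescence measured with ONE-Glo.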
The nature of assay [5]: qHTS assay to identify small molecule agonists of the estrogen related receptor (ERR) signaling pathway from Tox21 library (AID 1224849; calls by dose curve; further: nearly all actives have a fitted effect of over 15% in size). As to conditions: ERR reporter cell line, ONE-Glo luciferase, 18 h; at 92.4 µM (top of the series) unless noted. An outline of the steps: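 Agonist signal is luciferase luminescence from an ERR reporter cell line treated 18 h at 37 C with DMSO-dissolved compounds, read 30 min after ONE-Glo addition at room temperature.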

The nature of assay [6]: qHTS RealTime-Glo MT Cell Viability Assay in HepG2 cells - 24 hour (AID 1224867). Further: nearly all actives have a fitted effect of over 50% in size. Summed up: (§1)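 HepG2 suspension premixed with RealTime-Glo reagents is plated at 600 cells per well and left 5 h at 37 C/5% CO2. Compounds in DMSO then go in, and bioluminescence reflecting viable cell number is recorded over 40 h.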
A short description of assay [7]: A CellTox Green Cytotoxicity Assay to monitor cytotoxicity in HEK293 cells - 0 hour (AID 1224869). Further: nearly all actives have a fitted effect of over 50% in size. Summed up: (§2)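 Cytotoxicity was tracked continuously in HEK293 cells by a DNA-binding dye excluded from viable cells. Compounds were transferred in DMSO 5 h after seeding; fluorescence was recorded at intervals up to 40 h.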
Assay [8] can be described thus: qHTS RealTime-Glo MT Cell Viability Assay in HepG2 cells - 40 hour (AID 1224870). Further: nearly all actives have a fitted effect of over 50% in size. Summed up:
(§3)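 Real-time viability: cells seeded at 600 per well together with NanoLuc and cell-permeant prosubstrate, compounds added after 5 h incubation. Luminescence tracked at 0, 8, 16, 24, 32 and 40 h of exposure.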

Assay [9] can be described thus: A CellTox Green Cytotoxicity Assay to monitor cytotoxicity in HEK293 cells - 40 hour (AID 1224871). Further: nearly all actives have a fitted effect of over 45% in size. Further: potency means the concentration at half of the fitted maximal effect. Summed up:
as §2

Assay [10] can be described thus: qHTS RealTime-Glo MT Cell Viability Assay in HepG2 cells - 8 hour (AID 1224873). Further: nearly all actives have a fitted effect of over 55% in size. Summed up:
as §3

Assay [11] in a line: A CellTox Green Cytotoxicity Assay to monitor cytotoxicity in HEK293 cells - 24 hour (AID 1224875). Further: nearly all actives have a fitted effect of over 45% in size. Summed up: as §2
Assay [12] in a line: A CellTox Green Cytotoxicity Assay to monitor cytotoxicity in HepG2 cells - 16 hour (AID 1224876). Further: nearly all actives have a fitted effect of over 45% in size. Summed up:
(§4)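 Real-time, homogeneous cytotoxicity readout: dead-cell DNA staining by CellTox Green in HepG2 monolayers, fluorescence measured at timed intervals up to 40 h of continuous compound exposure.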

A short description of assay [13]: qHTS RealTime-Glo MT Cell Viability Assay in HepG2 cells - 32 hour (AID 1224877). Further: nearly all actives have a fitted effect of over 55% in size. An outline of the steps: as §1
Assay [14] in a line: A CellTox Green Cytotoxicity Assay to monitor cytotoxicity in HepG2 cells - 24 hour (AID 1224878). Further: nearly all actives have a fitted effect of over 45% in size. Further: potency means the concentration at half of the fitted maximal effect. Summed up: as §4
The nature of assay [15]: A CellTox Green Cytotoxicity Assay to monitor cytotoxicity in HepG2 cells - 40 hour (AID 1224879). Further: nearly all actives have a fitted effect of over 40% in size. Further: potency means the concentration at half of the fitted maximal effect. Summed up:
as §4

The nature of assay [16]: qHTS RealTime-Glo MT Cell Viability Assay in HEK293 cells - 0 hour (AID 1224880). Summed up:
(§5)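 Nonlytic bioluminescent viability monitoring. HEK293 at 600 cells/well with reagent; 5 h settle; compound transfer by pintool; plates held at 37 C and read at set time points.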

A short description of assay [17]: A CellTox Green Cytotoxicity Assay to monitor cytotoxicity in HEK293 cells - 32 hour (AID 1224881). Further: nearly all actives have a fitted effect of over 40% in size. Further: potency means the concentration at half of the fitted maximal effect. An outline of the steps: as §2
Assay [18] is described as follows: qHTS RealTime-Glo MT Cell Viability Assay in HEK293 cells - 32 hour (AID 1224868). Further: nearly all actives have a fitted effect of over 50% in size. Further: potency means the concentration at half of the fitted maximal effect. An outline of the steps: (§6)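 Reads taken at 0, 8, 16, 24, 32 and 40 h from the same wells. HEK293 cells (600/well) carried RealTime-Glo reagents from seeding, with compound added after a 5 h settle at 37 C.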
The nature of assay [19]: qHTS RealTime-Glo MT Cell Viability Assay in HEK293 cells - 16 hour (AID 1224872). Further: nearly all actives have a fitted effect of over 50% in size. Further: potency means the concentration at half of the fitted maximal effect. An outline of the steps:
as §6

Assay [20] can be described thus: qHTS RealTime-Glo MT Cell Viability Assay in HEK293 cells - 40 hour (AID 1224874). Further: nearly all actives have a fitted effect of over 50% in size. Further: potency means the concentration at half of the fitted maximal effect. The conditions noted are these: RealTime-Glo luminescence; max response: stronger effect = lower value. An outline of the steps:
as §5

Molecules are shown by their SMILES. A number with no mark means an inactive call. Inconclusive results are not listed. Active and inactive are the calls of the source. Unless noted, the call rests on the fitted dose curve; in most records, active means well fitted curve in the direction sought with a large enough effect in the repeat runs; inconclusive means weak or mixed curves; inactive means no such curve, though single readings can be large; an effect the other way counts as inactive or inconclusive.
On the % scale 0 is the no-effect control and ±100 the full control effect.

Turning to `CCCCOC(=O)c1ccccc1C(=O)OCc1ccccc1`, the Potency entry in assay [1], in assay [3], in [4], in assay [6], in [7] and in assay [8] was “inactive” in each case. Besides, the Potency entry in [9], in assay [10], in assay [11], in [12], in assay [13] and in assay [14] was “inactive” throughout. In addition, the Potency entry in assay [15], in assay [16] and in assay [17] was “inactive” throughout. For the same compound, the compound was called inactive in assay [2]. Also, the activity change, positive = activation in assay [5] was 3.01%.
As to `C=CC(=O)NCNC(=O)C=C`, the Potency result in [1], in assay [3], in assay [4], in assay [6], in assay [18] and in [7] was “inactive” in each case. The Potency result in [9], in [19], in assay [10], in assay [11], in assay [12] and in [13] was “inactive” throughout. Moreover, the Potency result in assay [14], in assay [16] and in assay [17] was “inactive” throughout. For the same compound, the outcome in assay [2] was inactive. Moreover, the activity change, positive = activation in assay [5] was 36.6% (active).
Regarding `O=C(NCc1cccnc1)Nc1ccc([N+](=O)[O-])cc1`, the Potency entry in [1], in assay [3], in assay [6], in assay [7], in [8] and in [9] was “inactive” in each case. In addition, the Potency result in assay [10], in assay [11], in [12], in assay [13], in assay [14] and in [15] was “inactive” in each case. Besides, in assay [16], the Potency result was “inactive”. In assay [2], the compound was called inactive. Moreover, the Potency in assay [18] was 49 µM (active); in assay [19] it was 49 µM (active); in assay [20], 54.9 µM (active).
In the case of `Clc1cc(C(Cl)(Cl)Cl)cnc1Cl`, the Potency in assay [1] is 89.8 µM (active); in assay [18], 34.7 µM (active); in [15], 34.7 µM (active). The compound was classed as inactive in [2]. The Potency result in [3], in assay [4], in [6], in assay [7], in assay [8] and in [10] was “inactive” in each case. For the same compound, the Potency result in assay [12] and in assay [13] was “inactive” each time. Moreover, in assay [5], the activity change, positive = activation is 0.0985%.
As for `O=C(O)C(F)(F)C(F)(F)C(F)(F)C(F)(F)C(F)(F)C(F)(F)C(F)(F)C(F)(F)C(F)(F)C(F)(F)F`, the Potency entry in assay [1], in assay [3], in [4], in assay [6], in assay [18] and in assay [7] was “inactive” each time. Moreover, the Potency entry in assay [9], in [19], in [11] and in [17] was “inactive” throughout. Also, the result in assay [2] was inactive. Also, in assay [5], the activity change, positive = activation is 8.05%. Also, the max response in assay [20] was 13.9%.
For `CCCCC(O)(Cn1cncn1)c1ccc(Cl)cc1Cl` (stereo not given), the Potency result in [1], in assay [7] and in assay [16] was “inactive” in each case. Moreover, the outcome in assay [2] was inactive. Besides, the Potency in assay [3] is 113 µM (active); in assay [4], 38.5 µM (active); in [18], 38.9 µM (active); in [9], 54.9 µM (active); in assay [19], 43.6 µM (active); in assay [20] it was 43.6 µM (active). Further, the Potency in [14] is 43.6 µM (active); in assay [15], 48.9 µM (active); in assay [17] it was 54.9 µM (active). Moreover, the activity change, positive = activation in assay [5] was -59.1%.
On to `CC(C)N(C(=O)COc1nnc(C(F)(F)F)s1)c1ccc(F)cc1`, for which the Potency entry in assay [1], in [3], in [7], in assay [9], in [11] and in [12] was “inactive” in each case. Also, the Potency entry in assay [14], in [15] and in assay [17] was “inactive” throughout. For the same compound, in assay [2], the compound was called inactive. The values for the Potency in assay [4] and in [19] were 54.5 µM (active) and 34.7 µM (active), respectively. Further, the activity change, positive = activation in assay [5] is -34.1%.
Consider `O=C(Nc1ccccc1)Nc1cnns1`, for which the Potency result in assay [1], in [3], in assay [6], in assay [7], in [8] and in assay [9] was “inactive” in each case. In addition, the Potency entry in assay [10], in assay [11], in [12], in assay [13], in assay [14] and in [15] was “inactive” throughout. For the same compound, the Potency result in assay [16] was “inactive”. Also, the compound was called inactive in assay [2]. Besides, the activity change, positive = activation in [5] was -23.5%. For the same compound, the Potency in assay [18] and in [20] was 27.5 µM (active) each time.
With `CC(Cl)C(C)Cl` (stereo not given), the Potency result in [1], in assay [3], in assay [4], in assay [6], in assay [18] and in [7] was “inactive” in each case. Also, the Potency result in assay [9], in assay [19], in [10], in [11], in assay [12] and in assay [13] was “inactive” in each case. The Potency entry in [14], in [15], in [16] and in [17] was “inactive” throughout. Besides, the compound was called inactive in assay [2]. For the same compound, the activity change, positive = activation in assay [5] is 0.315%. Moreover, the max response in assay [20] is 1.04%.
